# Laboratory results taken from ChEMBL document CHEMBL4513216, “Probing the Open Global Health Chemical Diversity Library for Multistage-Active Starting Points for Next-Generation Antimalarials” (ACS Infect Dis, 2020).
# Out of some 69,000 compounds screened, about 8,600 (12%) showed an effect of 50% or more. Shown is part of a subset that was picked to be rich in strong results.
# System: Plasmodium berghei
# Test: Screen against P. berghei liver stage (PbLuc), transformed with Luciferase, at 10uM
# Format: functional, HepG2
# Conditions: tested at 10 uM
row,Compound,INHIBITION [%]
1,CCC(c1ccccc1)N1CCN(C(=O)c2cc(C(N)=O)c[nH]2)CC1 (stereo not drawn),-23.1
2,Cc1cnn(CCNCc2nnc(-c3ccc(F)cc3)o2)c1,-35.7
3,CC1CCC(O)(CSc2nnnn2C2CC2)CC1 (stereo not drawn),-44.2
4,Cc1ccc2c(c1)c(CNC(=O)C1CC(=O)N(C3CCCC3)C1)nn2C (stereo not drawn),38.5
5,c1cc2n(n1)CC(CNCc1ccc(OC3CCCC3)nc1)CN2 (stereo not drawn),41.5
6,CNC(=O)N1CCC2(CC1)CN(C)Cc1cc(F)ccc12,39.3
7,Cc1ccsc1CN1CCC2(CC1)CC(OCc1cccnc1)CO2 (stereo not drawn),26
8,CS(=O)(=O)N1CCC(C(=O)NC(Cc2ccsc2)c2cccnc2)CC1 (stereo not drawn),47.1
9,O=C(COCC1CC1)N1CCCC(n2cccn2)C1 (stereo not drawn),8.48
10,CN1CCN([C@@H]2CCN(CC3=Cc4cc(Cl)ccc4OC3)C[C@H]2O)CC1,62.4
11,CC(C)(CN)NS(=O)(=O)c1cccc(F)c1F,19
12,Cc1cccc(Cn2c(=O)[nH]c3csnc3c2=O)c1,12.8
13,Cc1ccc2nc(-c3nc4c([nH]3)CC(C)(C)CNC4=O)cn2c1,16.9
14,Cc1ccc(CC2COc3ccccc3C2)c(N)n1 (stereo not drawn),-6.18
15,Cc1c(CN(C)C(=O)c2ccnn2C)cnn1C,31.7
16,Cc1noc(OCC(=O)N2CCCCC2C)n1 (stereo not drawn),-26.4
17,CCC(=O)N1CCCC(C(=O)c2cnn(-c3ccc(F)cc3)c2N)C1 (stereo not drawn),56.3
18,Cc1cc(N(C)CC2COc3ccccc3O2)nc(N)n1 (stereo not drawn),80.1
19,Cc1c(NC(=O)c2cnc[nH]2)cccc1C(=O)NC(C)(C)C,34.5
20,CN(Cc1cc2cc(F)ccc2[nH]1)C(=O)C1CC(=O)N(C2CCCC2)C1 (stereo not drawn),26.5
21,Cc1noc(C2CN(S(C)(=O)=O)Cc3ccnn3C2)n1 (stereo not drawn),50.7
22,CCCN1CCC(CC(=O)NCc2cc(O)ncn2)CC1,28.7

row,Compound,INHIBITION [%]
1,Cc1cccc(C(C)C)c1NC(=O)CN(C)C(C)c1nccs1 (stereo not drawn),73.6
2,O=S(=O)(CCO)CCc1ccccc1Cl,25.2
3,O=C(c1ccc(F)cc1)N1CCC2(CCN(Cc3ccccn3)C2=O)C1 (stereo not drawn),2.79
4,O=C(C1CCCC1)N1CCC(C(O)c2ccc(F)cc2)CC1 (stereo not drawn),31.7
5,COc1ccc2cc(C3CN(C(=O)C4CCOCC4)CCO3)ccc2c1 (stereo not drawn),66.8
6,Cc1ncsc1CCN(C)C(=O)CCc1nc2cccnc2n1C,-51
7,CC(C)n1c2ccccc2c2c1cc(C(=O)NCCO)n2C(=O)N(C)C,55.7
8,N#CCSCCCN1CCN(C(=O)c2ccccc2F)CC1,69.7
9,Cc1nc(N2CCCCC2)ncc1-c1cc(O)nc(N2CCCCC2)n1,25.1
10,CC(C)N1CCCC1c1cc(CO)[nH]n1 (stereo not drawn),9.585
11,CC(C)(C)c1cc(NC(=O)CN2CCCC2Cn2cncn2)on1 (stereo not drawn),9.41
12,Cc1cc2[nH]cc(C(=O)N3CCCCC3c3ccc(F)cc3)c(=O)n2n1 (stereo not drawn),17.8
13,COc1cccc(NC(=O)CCCc2nc(C(C)C)no2)c1,26.5
14,Cc1ccc2c(c1)C1(CCN(C(N)=O)CC1)CN2CC1CC1,44.8
15,Cc1cc(Br)c(O)c(-c2nc(N3CCCCC3)sc2C)c1,64.9
16,CC[C@@H](C)[C@H](NC(=O)CCn1cc(C(C)=O)c2ccccc21)C(=O)O,-27
17,Cc1nc(C)n(CC(=O)N2CCc3ncc(Cl)cc3C2)n1,8.72
18,CN(Cc1cccnc1)C[C@@H]1OC[C@H]2CN(Cc3ccoc3)CC[C@H]21,2.79
19,CCC(CC)C(=O)N1CCC2(C1)CN(c1ccccc1)C(=O)CN2C (stereo not drawn),28.4
20,COc1ncc(C(=O)NCc2ccccc2)cn1,64.2
21,CC(=O)N1Cc2ccccc2CC1C(=O)Nc1cc(C)ccn1 (stereo not drawn),56.5
22,CN(Cc1ccccc1)c1cnn(CC2COCCO2)c(=O)c1 (stereo not drawn),28.2

row,Compound,INHIBITION [%]
1,CS(=O)(=O)Cc1cc(Cl)c2c(c1)OCCCO2,50.1
2,CNC(=O)c1ccccc1NCc1ncnn1C,20
3,O=C(NCCOc1ncc(Cl)cc1Cl)c1cccnc1,19.4
4,CN1C(=O)CC(C(=O)O)C12CCN(Cc1ccc(F)cc1Cl)CC2 (stereo not drawn),18.8
5,COc1cc(C)c(-c2ccc(F)c3c2OC(CN)C3)cc1C (stereo not drawn),55.1
6,CCc1nccn1C1CCCN(C(=O)c2cncnc2C)C1 (stereo not drawn),21.6
7,CC(=O)N1CCCC2(CCN(c3nncs3)C2)C1 (stereo not drawn),7.7
8,Cc1cc(C(=O)NCc2ccc(-c3n[nH]cc3C(=O)N(C)C)cc2)on1,39.35
9,O=C(CCn1c(C(F)(F)F)cc2cccnc21)NC1CCCC1,8.72
10,CCc1nc(NCCc2nc(C)c(C)s2)c2cnn(C)c2n1,27.6
11,O=C(NCCC1COc2ccccc2O1)c1ccc(-c2cc[nH]n2)nc1 (stereo not drawn),-21.6
12,NC(=O)C(NC(=O)COC1CCCC1)c1ccccc1 (stereo not drawn),45.3
13,CCc1ncnc2c1CCN(Cc1ccc(OC)cc1)CC2,26.7
14,Cc1nccc([C@H]2C[C@@H]3CCN(C(=O)c4c(C)noc4C)C[C@H]3O2)n1,-3.88
15,CCN1C(=O)C(c2ccccc2)CC12CCN(CCO)CC2 (stereo not drawn),19.8
16,Cc1cc(C)n(CC2CN(CCOc3ccc(C#N)cc3)CCO2)n1 (stereo not drawn),51.1
17,CN(CC(O)COc1ccc(C(F)(F)F)cc1)C(=O)Nc1nncs1 (stereo not drawn),-0.87
18,Cc1cc(C)n(CCCN(C)Cc2cn[nH]c2-c2ccc(F)cc2)n1,14
19,CCN(Cc1ccoc1)C(=O)C1CCN(C(=O)OC(C)(C)C)C1 (stereo not drawn),-12.4
20,CC(C)CCN1C[C@@H]2C[C@H](C(=O)Nc3ccccc3)[C@H](C1)O2,33
21,Cc1cc(NC(=O)N2CCCC2C(C)(C)O)c2ncccc2c1 (stereo not drawn),35.4
22,CCc1nc(C2CCCN2C(=O)c2ccc(N3CCCC3)nn2)no1 (stereo not drawn),23.5

row,Compound,INHIBITION [%]
1,COc1ccccc1OCCNC(=O)N1CCC(n2cncn2)CC1,3.15
2,Cc1cc(N(C)C)nc(N2CCn3c(nnc3C3CC3)C2)n1,21.2
3,CC(=O)c1cccc(NC(=O)CCn2nc(-c3cccs3)oc2=O)c1,29.2
4,Cc1nn(C2CCS(=O)(=O)C2)c(O)c1Cc1ccc(Br)cc1 (stereo not drawn),43.4
5,COCCN1CCC(CNC(=O)C2(c3cccc(C)c3)CC2)C1 (stereo not drawn),11.4
6,CC(C)Oc1ccccc1CNC(=O)N(C)C(C)CS(C)(=O)=O (stereo not drawn),33.2
7,COc1cc(N2CCC3(CCCN3Cc3ccn(C)n3)CC2)ncn1,21.7
8,CC1CCCN(Cc2csc(-c3ncccn3)n2)CC1 (stereo not drawn),80.8
9,NC(=O)CCN1CCC(C(=O)c2cc(F)ccc2F)CC1,18.2
10,COc1ccc(-c2noc(C(CC(C)C)N3CCCCC3=O)n2)cn1 (stereo not drawn),51.7
11,Cc1cc(CN2CCC(O)(Cn3ccc4ncccc43)CC2)c(C)s1,23.2
12,N#Cc1cccc(N2CCCC3(C2)CN(c2ncc(F)cn2)CCO3)n1 (stereo not drawn),8.31
13,COCc1ccccc1CNC(=O)CN1CCC2(CCOC2)C1 (stereo not drawn),68.4
14,COc1c(Br)c(C(=O)NC2CC2)nn1C,33.3
15,CCN1CC2(CCC1=O)CCN(C(=O)c1cn3cccnc3n1)CC2,-13.6
16,CCN1Cc2c(C(=O)NCC3CC3)ncn2-c2ccccc2S1(=O)=O,0.139
17,CCOCC(=O)Nc1nccn1Cc1ccccc1Cl,22.8
18,CN1CCN(C[C@H]2OC[C@@H]3CCN(Cc4ccsc4)C[C@@H]32)CC1,22.4
19,CSCCC(NC(=O)c1ccc2ccccc2n1)C(=O)NC1CC1 (stereo not drawn),43.7
20,c1ccc(OCc2noc3c2CN(c2ncccn2)CC3)nc1,24.6
21,CN(C)CC(=O)N1Cc2cc(-c3cc[nH]n3)ccc2C1c1cnco1 (stereo not drawn),-19.8
22,Cc1nc(C2(O)CCCNCC2)sc1CCOc1ccccc1F (stereo not drawn),0.301

row,Compound,INHIBITION [%]
1,CCSc1nsc(NC(=O)COc2ccc3c(c2)OCO3)n1,49.4
2,Cc1cc(CC(C)Nc2ncnc3cccc(F)c23)[nH]n1 (stereo not drawn),19.3
3,CC(C)N1C(=O)CO[C@H]2CCN(C(=O)c3ccc4c(c3)CCC4)CC[C@@H]21,20.105
4,CN(C)C(=O)C1CCc2nnc(CNC(=O)c3ccc(Cl)cc3Cl)n21 (stereo not drawn),27.5
5,O=C(C1CCCC1)N1CCCC(c2cccc(-n3ccnc3)n2)C1 (stereo not drawn),63.4
6,COc1ccccc1N1CCN(C(=O)CCn2ccc(C)n2)CC1(C)C,8.48
7,CCC(C(=O)NCC1CCN(c2ccncc2)CC1)N(C)C (stereo not drawn),34.9
8,COc1ccccc1OC1CCN(c2ccncc2)CC1,-2.93
9,Cc1occc1CN(C)C(=O)Nc1ccc(=O)n(C)c1,44.3
10,Cc1ccc(Oc2ncccc2C(=O)N(C)CCCN(C)C)c(C)c1,13.5
11,Clc1cccc(C[C@@H]2NCCC[C@@H]2Nc2cccc(Cl)c2)c1,92.6
12,CCOCC1CN(S(C)(=O)=O)Cc2cnn(CC3CCOCC3)c21 (stereo not drawn),30.1
13,Cc1nc2cc(CNC(=O)C3CC(=O)N(CCN(C)C)C3)ccc2n1C (stereo not drawn),-4.35
14,COC[C@@]12CC[C@@H](N3CCOCC3)C[C@H]1CCN(c1cc(C)ccn1)C2,70.3
15,N#Cc1cc(NC(=O)c2ccncc2)ccc1N1CCC(O)CC1,62.3
16,Cc1nc(C(=O)N2CC[C@@]3(C[C@H](NS(C)(=O)=O)CCO3)C2)cs1,11.3
17,COc1cccc(OCC(=O)NS(=O)(=O)c2cccnc2)c1,-19.05
18,Cc1nc(C)c(CC(=O)NCc2ccccc2F)s1,31.3
19,Cc1ccsc1CNC(=O)N1CCC(Cc2cnn(C)c2)C1 (stereo not drawn),11.083
20,CCn1cnnc1CNC(=O)N(C)Cc1ccc2c(c1)OCCO2,30.2
